Experimental data as given in PubChem BioAssay AID853 (Columbia University Molecular Screening Center, 2007).
In all, about 47,000 compounds went through this assay and about 200 (0.43%) were called active. Not shown: some 1% with an inconclusive outcome.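 Rule for the calls: active = inhibition of aggregate fluorescence above about 70%, also judged a hit by eye on the cell image (limit read from the data, passing the limit was not always enough); inconclusive = no rule stated for this call; inactive = not judged a hit on image review.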 Only a selection was taken, and actives are over-represented in it overall.

experiment: clearance of mutant huntingtin inclusions, primary screen, imaging, HeLa Exon1htt(103Q)mCFP, confocal imaging (AID 853); conditions: aggregate imaging, at 1.5 µM; fraction fluorescence in grains: measured here: aggregate grain fluorescence fraction, stronger effect = lower value; inhibition: stronger effect = higher value, zero = plate's median compound well;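 note: cells exposed to compound for three days before fixation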

SMILES | fraction fluorescence in grains | inhibition
CC(NC(=O)CSc1nc2c(cc1C#N)CN(C)CC2)c1ccccc1 (stereo not given) | 10.8 | 73.3% (active)
CC1(C)CCc2nc(SCc3ccccc3)c(C#N)cc2C1 | 21.6 | -20.9% (inactive)
Cc1ccc(-c2nn(-c3ccccc3)cc2/C=N/NC(=O)c2ccc3c(c2)OCO3)cc1 | 34 | -12.7% (inactive)
CC(C)(C)C(=O)Cn1c(NCCO)nc2ccccc21 | 13.3 | 30.8% (inactive)
CCS(=O)(=O)n1nc(-c2ccccc2)nc1SCc1ccccc1 | 24.1 | -44.5% (inactive)
CCC(c1nnnn1C1CCCC1)N(Cc1cccs1)Cc1cc2cccc(C)c2[nH]c1=O (stereo not given) | 14.9 | 27.8% (inactive)
CCCCNC(=O)OC(C)CNC(=O)OC (stereo not given) | 23.8 | 25% (inactive)
Cc1ccc(C2C(C#N)C(C#N)N3CCCN23)cc1 (stereo not given) | 23.7 | 40.7% (inactive)
COc1ccc2c3c(c(=O)oc2c1OCC(=O)C(C)(C)C)CCCC3 | 20.5 | -3.3% (inactive)
Cc1ccc2[nH]c3c(=O)n(Cc4ccccn4)cnc3c2c1 | 21.3 | 46.1% (inactive)
COc1ccccc1NC(=O)CSc1nnc(C)n1CC1CCCO1 (stereo not given) | 15.8 | 17.7% (inactive)
Cc1nn(Cc2ccc(C(=O)N3N=C(C(F)F)CC3(O)C(F)F)cc2)c(C)c1[N+](=O)[O-] (stereo not given) | 62.5 | -61% (inactive)
CCOc1ccccc1C1NC(=O)NC(C)=C1C(=O)OCc1ccco1 (stereo not given) | 36.7 | -10.5% (inactive)
C=CCn1c(CSc2nc3ccccc3s2)nnc1SCC(=O)NCc1ccco1 | 28.7 | 26.8% (inactive)
CCCC(=O)Nc1nc2ccc(NC(=O)c3cccnc3)cc2s1 | 48.5 | -19% (inactive)
C/C(=C\C(=O)c1ccc(Br)cc1)N1CCCCC1 | 28.4 | 28.3% (inactive)
C=CCNC(=S)NNc1ncnc2sc3c(c12)CC(C)(C)OC3 | 40.7 | -39.2% (inactive)
CC(C)C[C@H](NC(=O)NCCc1ccc(Cl)cc1)C(=O)O | 16.2 | 12.2% (inactive)
Fc1cnc(N2CCOCC2)nc1NCc1ccccc1 | 12.4 | 35.6% (inactive)
CC(=O)Nc1ccccc1C(=O)C(=O)Nc1ccc(F)cc1 | 57.6 | -48.2% (inactive)

SMILES | fraction fluorescence in grains | inhibition
O=C(Oc1cccnc1)c1cc2ccccc2oc1=O | 21 | -5.6% (inactive)
COc1ccc(C2C(C(C)=O)=C(O)C(=O)N2Cc2cccnc2)cc1 (stereo not given) | 15.5 | 17.5% (inactive)
COc1cc(C2CC(=O)c3cnc(NC(C)=O)nc3C2)cc(OC)c1OC (stereo not given) | 28.1 | -57.9% (inactive)
COc1ccc(/C=C(\NC(=O)c2ccc(OC)c(OC)c2)C(=O)NCCc2c[nH]c3ccccc23)cc1 | 62.4 | -62.1% (inactive)
COc1nc(-c2ccc(Cl)cc2)ccc1-c1noc(-c2cccs2)n1 | 28.7 | 4.7% (inactive)
Cn1c(NC(=O)c2ccc3c(c2)OCO3)cc(=O)n(C)c1=O | 24.1 | 28.1% (inactive)
COc1ccc(OC)c(/C=N/NC(=O)CSc2nnc(C)n2-c2ccccc2)c1 | 32.4 | -7.5% (inactive)
COc1ccc(CNC(=O)C2CCC(CNc3c(N4CCOCC4)c(=O)c3=O)CC2)cc1 (stereo not given) | 33 | 10.7% (inactive)
CCN(CC)c1ccc(NC(=O)c2ccc(Cl)nc2)cc1 | 60.1 | -95.5% (inactive)
Cc1ccc(-n2c(=O)cc(N3CCN(Cc4ccccc4)CC3)[nH]c2=O)cc1 | 52 | -7.6% (inactive)
CCOc1ccc2c(c1)C(c1ccc(C)cc1)=NNC(c1ccc(C)cc1)=N2 | 11 | 38.1% (inactive)
Cc1cc(C)c2c(-n3cccc3)c(NC(=O)OCc3ccccc3)sc2n1 | 37.4 | -74.7% (inactive)
COc1ccc(N(CC(=O)NC2CCCCC2)C(=O)CNC(=O)c2ccco2)c(OC)c1 | 22.1 | -26.1% (inactive)
COc1ccc(NC(=O)CCN2CCCC2)c(OC)c1 | 11.3 | 35.7% (inactive)
CC1=CC(C)(C)N(C(=O)CSc2nccn2C)c2cc(C)ccc21 | 13.3 | 26.1% (inactive)
CC(C)c1ccc(NC(=O)CCN2C(=O)c3ccc([N+](=O)[O-])cc3C2=O)cc1 | 13.6 | 55% (inactive)
CCOc1ccccc1C(=O)NC1CC2CCCC(C1)N2Cc1ccccc1 (stereo not given) | 14.9 | 23.5% (inactive)
O=S(=O)(NCc1ccccn1)c1ccc(F)cc1 | 25.8 | 28.4% (inactive)
Cc1ccccc1CS(=O)(=O)CC1(O)CCN(C(=O)c2cccc(C(F)(F)F)c2)CC1 | 32.9 | 14.5% (inactive)
COc1ccccc1NS(=O)(=O)N(C)C | 33.9 | -71.4% (inactive)
